The values below come from paper PMC6212833.

Whole data set: some 2,000 compounds, median “B-score” near -0.0024, cut for the highest 2% near 4. The full list was thinned out, with the highest values kept by preference. Where a SMILES comes first, the peptide text is derived from it. [ ]: non-standard residue; d: D form. dPhe(4-Cl) = N[C@H](Cc1ccc(Cl)cc1)C(=O)O; d2Nal = N[C@H](Cc1ccc2ccccc2c1)C(=O)O; dCit = NC(=O)NCCC[C@@H](N)C(=O)O; d3Pal = N[C@H](Cc1cccnc1)C(=O)O

This assay relates to Balamuthia mandrillaris (ATCC PRA-291) trophozoites, axenic culture. As to the kind of experiment: primary screen, b score. The conditions noted are these: 20 µM. The method, then: Screening of a clinically approved library of compounds, compiled by the Small Molecule Discovery Center (SMDC) at the UCSF, was completed at 20 µM in 0.2% DMSO. All 2,177 drugs in the library were stored as 10 mM stocks dissolved in 100% DMSO (Sigma-Aldrich) at −20°C. B. mandrillaris amoebae were resuspended in axenic medium and distributed into opaque 384-well plates (Corning) at a density of 3,000 amoebae per well using a BioMek NX liquid handler. Negative-control wells were treated with vehicle only (0.2% DMSO in axenic medium), and positive-control wells simulating total destruction of amoebae were seeded with amoeba lysate generated by 3 consecutive freeze-thaw cycles. Following 72 h of incubation, 30 µl of CellTiter Glo reagent (CTG; Promega) was added to each well. The luminescence was measured with a Promega GloMax-Multi+ plate reader at 2, 4, and 8 h after CTG addition. […] The B-score, representing a plate-based statistical approach for correcting row, column, and edge effects, was also calculated for each compound in the library (75).
Compound `CC(CCc1ccccc1)NC(C)C(O)c1ccc(O)cc1` (centres unmarked) gave a B-score of 1.37.
Turning to `CCn1cc(C(=O)O)c(=O)c2cc(F)c(N3CCN(C)CC3)cc21` [518631-L6], the B-score was found to be 0.04.
For `CC(=O)N[C@H](Cc1ccc2ccccc2c1)C(=O)N[C@H](Cc1ccc(Cl)cc1)C(=O)N[C@H](Cc1cccnc1)C(=O)N[C@@H](CO)C(=O)N[C@@H](Cc1ccc(O)cc1)C(=O)N[C@H](CCCNC(N)=O)C(=O)N[C@@H](CC(C)C)C(=O)N[C@@H](CCCN=C(N)N)C(=O)N1CCC[C@H]1C(=O)N[C@H](C)C(N)=O` (Ac-[d2Nal][dPhe(4-Cl)][d3Pal]SY[dCit]LRP[dA]-NH2), the B-score was -2.68.
With `Cc1c(F)c(N2CCNC(C)C2)cc2c1c(=O)c(C(=O)O)cn2C1CC1` (centres unmarked), the B-score was -0.223.
As for `O=C(O)CCCCCCCC(=O)O`, the figure is 0.466.
In the case of `CC(CN(C)C)CN1c2ccccc2Sc2ccccc21` (centres unmarked), the B-score amounted to 0.0868.
Take `CO[C@H]1/C=C/O[C@@]2(C)Oc3c(C)c(O)c4c(O)c(c5c(c4c3C2=O)=NC2(CCN(CC(C)C)CC2)N=5)NC(=O)/C(C)=C\C=C\[C@H](C)[C@H](O)[C@@H](C)[C@@H](O)[C@@H](C)[C@H](OC(C)=O)[C@@H]1C`: the B-score turned out to be 1.11.
Regarding `OCCOCCN1CCN(C(c2ccccc2)c2ccc(Cl)cc2)CC1` (centres unmarked) [130849-L5], the B-score came out at 1.53.
`C=C1CC[C@H](O)C/C1=C/C=C1\CCC[C@]2(C)C([C@H](C)/C=C/[C@H](C)C(C)C)CC[C@@H]12` (some centres unmarked) had a B-score of 0.264.
The compound `CCc1cc2c(cc1CC)CC(NC[C@H](O)c1ccc(O)c3nc(O)ccc13)C2` registered a B-score of 1.
The value for `Nc1ccc(S(=O)(=O)c2ccc(N)cc2)cc1` was -0.0896; that for `Cc1cc(N)c2ccccc2[n+]1CCCCCCCCCC[n+]1c(C)cc(N)c2ccccc21` was 13.
The compound `Nc1ccn([C@@H]2CS[C@H](CO)O2)c(=O)n1` gave a B-score of 1.59.
Compound `CN1C(CSCC(F)(F)F)Nc2cc(Cl)c(S(N)(=O)=O)cc2S1(=O)=O` (centres unmarked) returned a B-score of 0.321.
On to `CCN[C@H]1C[C@H](C)S(=O)(=O)c2sc(S(N)(=O)=O)cc21`, for which the B-score is given as -1.38.
For the compound `CC[C@@]1(O)C(=O)OCc2c1cc1n(c2=O)Cc2cc3c(CN(C)C)c(O)ccc3nc2-1`, the B-score amounted to 2.13.
`CCCCCCCCCCCCCCCCCCCCCCO` registered a B-score of -0.00277.
`CCCCCCCCCCCCC[N+](C)(C)Cc1ccccc1` registered a B-score of 3.43.
`CCCCCCCCCCCCCCCC[n+]1ccccc1`: the B-score amounted to 7.82.
In the case of `O=S(=O)(OC[C@H]1O[C@@H](O[C@]2(COS(=O)(=O)[O][Al]([OH])[OH])O[C@H](OS(=O)(=O)[O][Al]([OH])[OH])[C@@H](OS(=O)(=O)[O][Al]([OH])[OH])[C@@H]2OS(=O)(=O)[O][Al]([OH])[OH])[C@H](OS(=O)(=O)[O][Al]([OH])[OH])[C@@H](OS(=O)(=O)[O][Al]([OH])[OH])[C@@H]1OS(=O)(=O)[O][Al]([OH])[OH])[O][Al]([OH])[OH]`, the B-score is -0.0184.
Consider `C/C=C/C/C=C/CCC(=O)[C@H]1O[C@H]1C(N)=O`, for which the B-score was -0.632.
On to `CN(CC(=O)O)C(=N)N`, for which the B-score is on record as -5.89.
As for `CN1C2CCC[C@H]1C[C@H](NC(=O)c1nn(C)c3ccccc13)C2`, the figure is -0.598.
As for `C[S+](CC[C@H](N)C(=O)O)C[C@H]1O[C@@H](n2cnc3c(N)ncnc32)[C@H](O)[C@@H]1O` (some centres unmarked), the figure is 0.856; as for `CC(=O)c1ccc2c(c1)N(CCCN1CCC(CCO)CC1)c1ccccc1S2`, -0.0165.
As for `Oc1ccc(Cl)cc1Cc1cc(Cl)ccc1O`, the B-score is recorded as 5.34.
As for `Oc1ccc(Cl)cc1`, the figure is 0.00397.
In turn, `CC(C)(C)CC(C)(C)c1ccc(O)c(Cc2ccc(Cl)cc2Cl)c1` displayed a B-score of 2.02.
Turning to `Cc1cc(C(C)(C)C)c(O)c(C(C)(C)C)c1`, the B-score was -0.212.
As for `Nc1nc(=O)n([C@@H]2CS[C@H](CO)O2)cc1F`, the B-score was -0.911.
As for `CNC(=O)c1c(I)c(NC(C)=O)c(I)c(C(=O)O)c1I`, the figure is 0.108.
As for `CO[C@H](C(=O)[C@@H](O)[C@@H](C)O)[C@@H]1Cc2cc3cc(O[C@H]4C[C@@H](O[C@H]5C[C@@H](O)[C@H](O)[C@@H](C)O5)[C@H](O)[C@@H](C)O4)c(C)c(O)c3c(O)c2C(=O)[C@H]1O[C@H]1C[C@@H](O[C@H]2C[C@@H](O[C@H]3C[C@](C)(O)[C@H](O)[C@@H](C)O3)[C@@H](O)[C@@H](C)O2)[C@H](O)[C@@H](C)O1`, the figure is 8.18.
On to `CC(=O)O[C@@]12CO[C@@H]1C[C@H](O)[C@@]1(C)C(=O)[C@H](O)C3=C(C)[C@@H](OC(=O)[C@H](O)[C@@H](NC(=O)OC(C)(C)C)c4ccccc4)C[C@@](O)([C@@H](OC(=O)c4ccccc4)C12)C3(C)C` (some centres unmarked), for which the B-score is on record as -2.24.
As for `CCN1CCCC(OC(=O)C(c2ccccc2)c2ccccc2)C1` (centres unmarked), the figure is 0.874.
As for `CC(C)(C)c1ccc(C(O)CCCN2CCC(C(O)(c3ccccc3)c3ccccc3)CC2)cc1` (centres unmarked), the figure is -2.26; as for `Oc1ccnc(O)n1`, 1.41; as for `CC(C)n1c(/C=C/[C@@H](O)C[C@@H](O)CC(=O)O)c(-c2ccc(F)cc2)c2ccccc21` [255968-L3], -0.277.
Regarding `CC(C)n1c(/C=C/[C@@H](O)C[C@@H](O)CC(=O)O)c(-c2ccc(F)cc2)c2ccccc21` [255968-L2], the B-score is listed as 3.74.
As for `CC(C)c1c(C(=O)Nc2ccccc2)c(-c2ccccc2)c(-c2ccc(F)cc2)n1CC[C@@H](O)C[C@@H](O)CC(=O)O`, the figure is 6.68; as for `CCC(=O)O[C@]1(C(=O)CCl)[C@@H](C)C[C@H]2[C@@H]3CCC4=CC(=O)C=C[C@]4(C)[C@@]3(F)[C@@H](O)C[C@@]21C` [285821-L1], -1.34; as for `Cc1ccccc1N1CCN(CCc2nnc3n2CCCC3)CC1`, 2.29.
The compound `COC(=O)N/N=C/c1c[n+]([O-])c2ccccc2[n+]1[O-]` came in with a B-score of 2.88.
The compound `O=C1CCc2ccc(OCCCCN3CCN(c4cccc(Cl)c4Cl)CC3)cc2N1` [756864-L1] displayed a B-score of 1.99.
The compound `CCOC(=O)/C=C(C)/C=C/C=C(C)/C=C/c1c(C)cc(OC)c(C)c1C` yielded a B-score of -0.469.
For the compound `CCCCCCCCCCCCCCCC[N+](C)(C)C`, the B-score worked out at 10.
In turn, `C[N+](C)(C)CCCCCCCCCC[N+](C)(C)C` registered a B-score of 0.626.
`C[N+](C)(C)CCCCCC[N+](C)(C)C` yielded a B-score of -0.576.
